High-throughput results from PubChem.
APP 5'UTR act: activates APP 5'UTR luciferase reporter; AID 1276; SH-SY5Y APP 5'UTR luciferase reporter, luminescence; zero percent = DMSO vehicle wells; activation, % at 2 µM; actives 1% (n = 190,000);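 active = activation above a set limit, based on mean plus 3 SD of controls, cut at about 140% in these data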
hcDAF12 agonist: activators of H. contortus DAF-12 nuclear receptor; activation, % at 6.8 µM; AID 652067; actives 1.4% (n = 370,000); HEK293 hcDAF-12 lit1-tk-luc reporter, luminescence; 0% DMSO, 100% Δ7-dafachronic acid;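 active = activation above the mean of all tested compounds plus 3 SD, cut at about 5.5% in these data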;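 note: 100% = response to 3 µM Δ7-dafachronic acid high control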
NF-kB expr up: compounds increasing NF-kB expression in human neuronal cells; NF-kB reporter expression; active compounds read high; fold change at 12.5 µM; actives 1.6% (n = 190,000); in the data active = fold change above about 3.3
ssDAF12 agonist: S. stercoralis DAF-12 activation, primary screen | activation, % at 6.8 µM | actives 1% (n = 370,000) | HEK293 ssDAF-12/GRIP1 lit1-tk-luc reporter, luminescence; % of 3 µM dafachronic acid response;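 active = activation above the mean over all tested compounds plus 3 SD, cut at about 0.9% in these data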;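 note: 0% = DMSO-only wells and 100% = 3 µM delta7-dafachronic acid wells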
hgDAF12 agonist: agonists of H. glycines DAF-12 nuclear receptor; activation, % at 6.8 µM; HEK293 GAL4-hgDAF12 UAS-luciferase reporter, agonist luminescence; normalized to butyrate control; AID 687014; actives 1.8% (n = 370,000);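 active = activation above a cutoff set at the mean of all screened compounds plus 3 SD, cut at about 10% in these data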;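 note: 0% = DMSO wells and 100% = sodium butyrate wells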
hgDAF12 ag: confirmation of H. glycines DAF-12 agonists; actives 80% (n = 3,300); activation, % at 6.8 µM; shares compounds with hgDAF12 agonist; HEK293 GAL4-hgDAF12 luciferase reporter, agonist mode; percent of butyrate response;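 active = mean activation over triplicate wells above the hit cutoff derived from the earlier primary screen, cut at about 11% in these data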;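 note: 0% = DMSO low control and 100% = 2 mM sodium butyrate high control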
LXR ag 2: counter-screen for DAF-12 agonists: agonists of human LXR-beta | AID 743051 | HEK293 Gal4-LXR luciferase reporter, 24 h | 3,300 tested, under 10 active | shares compounds with hgDAF12 agonist | activation, % at 6.8 µM;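 active = mean activation of the triplicate above a set limit carried over from the primary screen, none filed active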
Target sequence (P55055 whole entry, looked up, the tested form may be a part): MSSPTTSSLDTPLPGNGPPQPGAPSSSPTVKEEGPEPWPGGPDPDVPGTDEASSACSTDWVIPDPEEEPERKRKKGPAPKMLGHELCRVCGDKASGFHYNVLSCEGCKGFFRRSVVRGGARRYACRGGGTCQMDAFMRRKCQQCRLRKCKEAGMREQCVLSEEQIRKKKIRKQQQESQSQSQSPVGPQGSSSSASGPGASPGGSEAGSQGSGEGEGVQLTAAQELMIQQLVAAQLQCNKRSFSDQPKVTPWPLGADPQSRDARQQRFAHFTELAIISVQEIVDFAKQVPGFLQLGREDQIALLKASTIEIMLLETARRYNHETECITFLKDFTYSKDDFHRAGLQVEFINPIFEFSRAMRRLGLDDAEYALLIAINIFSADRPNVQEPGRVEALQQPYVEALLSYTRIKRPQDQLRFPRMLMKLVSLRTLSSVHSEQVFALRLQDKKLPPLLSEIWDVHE
An asterisk follows results filed as active; x = no result shown. Most compounds without a hit are left out; they make up all but 3.4% or so of the library.

SMILES	APP 5'UTR act	hcDAF12 agonist	NF-kB expr up	ssDAF12 agonist	hgDAF12 agonist	hgDAF12 ag	LXR ag 2
COc1ccc(-c2ccc3ccccc3n2)cc1OC	143*	1	3.3*	0	17*	12*	1
COc1ccc(C(=O)/C=C/c2ccc(F)cc2)c(OC(=O)c2ccc([N+](=O)[O-])cc2)c1	8	0	1.6	-1	5	x	x
COc1ccc(C(C(=O)N(C)C2CCCC2)N(Cc2ccc(F)cc2)C(=O)c2csc(-c3ccccc3)n2)cc1OC (configuration not stated)	x	-3	x	-2	-4	x	x
CC(C)C[C@H](NC1(C(=O)NC2CCCCC2)CCC1)C(=O)NCC(c1ccccc1)c1ccccc1	x	0	x	-2	1	x	x
Cc1ccnc(NC(=O)c2cccc(S(=O)(=O)N3CCCc4ccccc43)c2)c1	x	5	x	0	13*	12*	1
O=C(Nc1cccc(C(=O)O)c1)Nc1ccccc1Cl	65	3	1.7	0	18*	9	1
O=C(Nc1ccc2c(c1)OCCO2)c1ccc(Cl)c(Cl)c1	x	4	x	1	15*	17*	1
CCOC(=O)Nc1ccc2c(c1)OCO2	27	2	1.4	0	7	x	x
O=C1C=C(c2ccc3[nH]ccc3c2)CCC1	x	2	x	-1	9	x	x
CC(=O)c1cccc(Nc2ccc(Br)cc2)c1	x	4	x	-1	14*	9	0
Cc1ccc(C(=O)N/N=C/c2ccc(N3CCOCC3)cc2)c(C)c1	19	1	1.1	-1	14*	-1	0
Cc1ccc(NC(=S)NC(=O)C2CCCCC2)c(Br)c1	x	6.3*	x	0	18*	15*	1
CC(=O)c1cc(-c2cccc([N+](=O)[O-])c2)c(=O)n2c1CCC2	x	-3	x	0	4	x	x
Cc1csc(NC(=S)NC(=O)c2ccccc2)n1	x	5	x	0	16*	16*	1
CC1Oc2ccccc2C=C1/C=N/NC(=O)c1ccccc1 (configuration not stated)	44	2	1.8	-1	14*	9	0
COc1ccc2nc(NC(=O)C3CCCO3)sc2c1 (configuration not stated)	138*	4	3.5*	0	15*	12*	1
O=C(Nc1nc2ccccc2[nH]1)c1cccs1	166*	4	3.8*	0	14*	13*	1
Cc1ccc(C(=O)Nc2ccc3c(c2)OCO3)cc1S(=O)(=O)N1CCCC1	37	-1	1.6	-1	3	x	x
CC(C)C(=O)OCC(=O)Nc1ccc(N=Nc2ccccc2)cc1	170*	2	5.1*	-1	16*	17*	1
O=C(NCCCN1CCOCC1)c1cc(-c2ccccc2)on1	19	3	5.5*	-1	26*	27*	0
CC(=O)OCC(=O)Nc1ccc(N=Nc2ccccc2)cc1	110	4	4.9*	1	17*	14*	1
Cc1ccccc1NC(=O)C[C@H]1CC[C@H]2[C@@H](COc3ccc(NC(=O)Nc4ccccc4)cc3C(=O)N2C)O1	x	2	x	0	-2	x	x
COc1ccc(-n2cc(-c3ccccc3)nc2SC)cc1	76	3	2.6	-1	15*	11*	0
C[C@H]1COc2cc(Br)ccc2S(=O)(=O)N1Cc1cn(CCC2OCCCO2)nn1	x	0	x	-1	2	x	x
Cc1cccc(C)c1-n1nnnc1C1(C)Cn2nccc2C(=O)N1Cc1ccc(F)cc1 (configuration not stated)	x	-1	x	0	0	x	x
O=C(Nc1ccccc1)O/N=C(\c1ccccc1)c1ccccn1	12	0	1.3	-1	16*	2	0
COc1ccc(C(=O)Nc2ccc(Nc3ccccc3)cc2)cc1Br	x	0	x	-1	3	x	x
COc1ccccc1/C=C/c1nc(C#N)c(N(C)C)o1	x	5.8*	x	0	15*	14*	1
Cc1nc2ccccn2c1P(=O)(c1ccccc1)c1ccccc1	x	-1	x	-2	2	x	x
CCC1(c2ccc(F)cc2)NC(=O)N(CC(=O)Nc2ccc(-c3nc4ccc(C)cc4s3)cc2)C1=O (configuration not stated)	214*	5	1.1	1	20*	16*	1
